{"source": "the antibiotic and cytotoxicity screens of Wong et al. (2023)", "note": "Hit rate of the full screen: of about 39,000 compounds, about 1,500 (3.8%) were called active. This excerpt belongs to a sample that is enriched for actives.", "data": [{"test_system": "HSkMC (human skeletal muscle cells)", "assay": "cytotoxicity call (relative viability < 0.9)", "details": "10 µM", "values": [{"smiles": "C[C@H](CO)N1C[C@H](C)[C@@H](CN(C)CC2CCCCC2)Oc2ccc(NC(=O)Nc3ccc(C(F)(F)F)cc3)cc2C1=O", "cytotoxicity call": "inactive"}, {"smiles": "C[C@H]1CN([C@@H](C)CO)S(=O)(=O)c2ccc(C#Cc3ccncc3)cc2O[C@@H]1CN(C)S(=O)(=O)c1ccc(F)cc1", "cytotoxicity call": "active"}, {"smiles": "C[C@H](CO)N1C[C@H](C)[C@H](CN(C)C(=O)Nc2ccc(F)cc2)Oc2ccc(NC(=O)C3CC3)cc2CC1=O", "cytotoxicity call": "inactive"}, {"smiles": "Cc1ccc(S(=O)(=O)Nc2cccc3c2O[C@@H](CN(C)S(C)(=O)=O)[C@@H](C)CN([C@H](C)CO)C3=O)cc1", "cytotoxicity call": "inactive"}, {"smiles": "Cc1noc(C)c1NC(=O)Nc1ccc2c(c1)CC(=O)N([C@H](C)CO)C[C@@H](C)[C@@H](CN(C)S(=O)(=O)c1cn(C)cn1)O2", "cytotoxicity call": "inactive"}, {"smiles": "COc1ccc(S(=O)(=O)Nc2ccc3c(c2)CC(=O)N([C@@H](C)CO)C[C@H](C)[C@@H](CN(C)Cc2ccc(-c4ccccc4)cc2)O3)cc1", "cytotoxicity call": "inactive"}, {"smiles": "COc1ccc(COC[C@@]23Oc4ccccc4[C@@H](NC(=S)N2C)[C@@H]3CO[Si](C)(C)C(C)(C)C)cc1", "cytotoxicity call": "inactive"}, {"smiles": "CNC[C@H]1OCCCC[C@@H](C)Oc2ccc(NC(=O)Nc3cccc4ccccc34)cc2C(=O)N([C@H](C)CO)C[C@@H]1C", "cytotoxicity call": "inactive"}, {"smiles": "CC(C)c1c(O)ccc2c1CCC1C(C)(C)CCCC21C", "note": "(configuration not stated)", "cytotoxicity call": "inactive"}, {"smiles": "C[C@H](CO)N1C[C@H](C)[C@@H](CN(C)Cc2ccc(Cl)c(Cl)c2)Oc2ccc(NS(=O)(=O)c3ccc(Cl)cc3)cc2CC1=O", "cytotoxicity call": "inactive"}, {"smiles": "C[C@@H]1CN([C@@H](C)CO)C(=O)Cc2cc(NC(=O)Cc3cn(C)c4ccccc34)ccc2O[C@@H]1CN(C)Cc1ccc(-c2ccccc2)cc1", "cytotoxicity call": "inactive"}, {"smiles": "O=C(NCC(F)(F)F)[C@@H]1[C@@H](CO)[C@@H]2Cn3c(cccc3=O)[C@H]1N2C(=O)C1CCC1", "cytotoxicity call": "inactive"}, {"smiles": "COc1ccc(S(=O)(=O)Nc2ccc3c(c2)C(=O)N([C@H](C)CO)C[C@H](C)[C@@H](CN(C)C(=O)NC2CCCCC2)OCCCC[C@H](C)O3)cc1", "cytotoxicity call": "inactive"}, {"smiles": "CC(NCCc1ccc(O)cc1)C(O)c1ccc(O)cc1.Cl", "note": "(configuration not stated)", "cytotoxicity call": "inactive"}, {"smiles": "C[C@H](CO)N1C[C@H](C)[C@@H](CN(C)Cc2ccc3c(c2)OCO3)OCCCC[C@H](C)Oc2ccc(NC(=O)Nc3ccc(C(F)(F)F)cc3)cc2C1=O", "cytotoxicity call": "active"}, {"smiles": "C[C@H](CO)N1C[C@H](C)[C@H](CN(C)C(=O)NC2CCCCC2)Oc2ccc(NS(=O)(=O)c3cn(C)cn3)cc2CC1=O", "cytotoxicity call": "inactive"}, {"smiles": "COCC#Cc1cnc2c(c1)C(=O)N([C@@H](C)CO)C[C@@H](C)[C@@H](CN(C)C(C)=O)O2", "cytotoxicity call": "inactive"}, {"smiles": "CC(C)NC(=O)Nc1ccc2c(c1)CC(=O)N([C@H](C)CO)C[C@H](C)[C@@H](CN(C)S(=O)(=O)c1cccs1)O2", "cytotoxicity call": "inactive"}, {"smiles": "C[C@H](CO)N1C[C@H](C)[C@@H](CN(C)C(=O)Nc2cccc3ccccc23)OCCCC[C@H](C)Oc2ccc(NS(=O)(=O)c3cccs3)cc2C1=O", "cytotoxicity call": "active"}, {"smiles": "CCCCNc1ccccc1", "cytotoxicity call": "inactive"}, {"smiles": "OC[C@H]1O[C@H](n2cnc3cncnc32)[C@@H](O)[C@@H]1O", "cytotoxicity call": "active"}, {"smiles": "C[C@@H]1CN([C@@H](C)CO)S(=O)(=O)c2ccc(-c3cncnc3)cc2O[C@H]1CN(C)C(=O)Cc1cccnc1", "cytotoxicity call": "inactive"}, {"smiles": "Cc1ccc(S(=O)(=O)N(C)C[C@H]2Oc3ncc(-c4ccncc4)cc3C(=O)N([C@H](C)CO)C[C@H]2C)cc1", "cytotoxicity call": "inactive"}, {"smiles": "COc1ccc(NC(=O)Nc2ccc3c(c2)C(=O)N([C@@H](C)CO)C[C@H](C)[C@@H](CN(C)Cc2ccc(-c4ccccc4)cc2)O3)cc1", "cytotoxicity call": "active"}, {"smiles": "C[C@@H]1CN([C@H](C)CO)C(=O)c2cc(NC(=O)Nc3ccc(C(F)(F)F)cc3)ccc2O[C@H]1CN(C)Cc1ccc(Oc2ccccc2)cc1", "cytotoxicity call": "inactive"}, {"smiles": "COc1ccc(S(=O)(=O)N(C)C[C@H]2Oc3ncc(C#CC4(O)CCCC4)cc3C(=O)N([C@H](C)CO)C[C@H]2C)cc1", "cytotoxicity call": "inactive"}, {"smiles": "COC(=O)C1=C(C)NC(C)=C(C(=O)OCCCN2CCC(c3ccccc3)(c3ccccc3)CC2)[C@@H]1c1cccc([N+](=O)[O-])c1", "cytotoxicity call": "active"}, {"smiles": "C[C@H](CO)N1C[C@H](C)[C@@H](CN(C)S(=O)(=O)c2ccc(Cl)cc2)OCCCC[C@H](C)Oc2ccc(NC(=O)c3ccccc3)cc2C1=O", "cytotoxicity call": "inactive"}, {"smiles": "C[C@@H]1CCCCO[C@@H](CN(C)S(=O)(=O)c2ccccc2)[C@H](C)CN([C@@H](C)CO)C(=O)c2cc(NS(C)(=O)=O)ccc2O1", "cytotoxicity call": "inactive"}, {"smiles": "CC(=O)N(C)C[C@H]1Oc2ncc(C#CC(C)(C)O)cc2C(=O)N([C@H](C)CO)C[C@H]1C", "cytotoxicity call": "inactive"}, {"smiles": "C[C@@H]1CN([C@@H](C)CO)C(=O)Cc2cc(NC(=O)C3CCCCC3)ccc2O[C@H]1CN(C)C(=O)Nc1ccc(C(F)(F)F)cc1", "cytotoxicity call": "inactive"}, {"smiles": "C[C@H](CO)N1C[C@H](C)[C@H](CN(C)Cc2ccc(C(F)(F)F)cc2)OCCCC[C@H](C)Oc2ccc(NC(=O)Nc3ccc(C(F)(F)F)cc3)cc2C1=O", "cytotoxicity call": "inactive"}, {"smiles": "C[C@@H]1CCCCO[C@@H](CN(C)Cc2ccc(Cl)c(Cl)c2)[C@H](C)CN([C@H](C)CO)C(=O)c2cc(NS(=O)(=O)c3ccc(Cl)cc3)ccc2O1", "cytotoxicity call": "active"}, {"smiles": "C[C@H]1CN([C@@H](C)CO)C(=O)Cc2cc(NC(=O)Nc3ccc4c(c3)OCO4)ccc2O[C@@H]1CN(C)Cc1ccc(C(F)(F)F)cc1", "cytotoxicity call": "inactive"}, {"smiles": "C[C@@H]1CN([C@@H](C)CO)C(=O)c2cc(NC(=O)Nc3ccc(C(F)(F)F)cc3)ccc2O[C@@H]1CN(C)S(=O)(=O)c1ccc(F)cc1", "cytotoxicity call": "inactive"}, {"smiles": "CCn1nnc2c1CCN(S(=O)(=O)c1cn(C)cn1)[C@@H]2COC", "cytotoxicity call": "inactive"}, {"smiles": "CC(C)NC(=O)Nc1ccc2c(c1)C(=O)N([C@@H](C)CO)C[C@@H](C)[C@@H](CN(C)S(=O)(=O)c1ccc(F)cc1)O2", "cytotoxicity call": "inactive"}, {"smiles": "C[C@@H]1CN([C@@H](C)CO)C(=O)c2cc(NC(=O)CCN3CCOCC3)ccc2O[C@@H]1CN(C)C(=O)Nc1ccc2c(c1)OCO2", "cytotoxicity call": "inactive"}, {"smiles": "CO[C@H]1CN(C)C(=O)c2cc(NC(=O)NC3CCCCC3)ccc2OC[C@H](C)N(CCc2ccccc2)C[C@@H]1C", "cytotoxicity call": "inactive"}, {"smiles": "Cc1ccc(S(=O)(=O)Nc2ccc3c(c2)C(=O)N([C@@H](C)CO)C[C@@H](C)[C@H](CN(C)Cc2ccc(Cl)c(Cl)c2)OCCCC[C@@H](C)O3)cc1", "cytotoxicity call": "inactive"}, {"smiles": "C[C@H](CO)N1C[C@H](C)[C@H](CN(C)C(=O)NC2CCCCC2)Oc2ccc(NS(C)(=O)=O)cc2CC1=O", "cytotoxicity call": "inactive"}, {"smiles": "COc1cccc(S(=O)(=O)N[C@@H]2C=C[C@@H](CC(=O)NC3CCC3)O[C@H]2CO)c1", "cytotoxicity call": "inactive"}, {"smiles": "O=C(C[C@@H]1CC[C@@H]2NC[C@H](O)COC[C@H]2O1)NCCN1CCCCC1", "cytotoxicity call": "inactive"}, {"smiles": "COc1ccc(-n2nc(CCC(=O)N(C)O)cc2-c2ccc(Cl)cc2)cc1", "cytotoxicity call": "inactive"}, {"smiles": "CN(C)C(=O)C[C@H]1C=C[C@@H](NC(=O)C2CC2)[C@@H](CO)O1", "cytotoxicity call": "inactive"}, {"smiles": "COc1cc(/C=C/C(=O)N2CCC=CC2=O)cc(OC)c1OCCOCCOCCOCCC(=O)OC(C)(C)C", "cytotoxicity call": "active"}, {"smiles": "C[C@@H]1CN([C@H](C)CO)C(=O)c2cccc(NC(=O)Nc3ccc(C(F)(F)F)cc3)c2O[C@@H]1CN(C)Cc1ccc(-c2ccccc2)cc1", "cytotoxicity call": "active"}, {"smiles": "C[C@H]1CN([C@@H](C)CO)C(=O)c2cc(NC(=O)Nc3ccccc3)ccc2O[C@@H]1CN(C)Cc1ccc(Cl)c(Cl)c1", "cytotoxicity call": "inactive"}, {"smiles": "C[C@@H]1CCCCO[C@H](CN(C)Cc2ccc(Cl)c(Cl)c2)[C@@H](C)CN([C@H](C)CO)C(=O)c2cc(NS(=O)(=O)c3ccc(Cl)cc3)ccc2O1", "cytotoxicity call": "inactive"}, {"smiles": "COc1ccc(S(=O)(=O)Nc2ccc3c(c2)C(=O)N([C@@H](C)CO)C[C@@H](C)[C@@H](CN(C)S(C)(=O)=O)O3)cc1", "cytotoxicity call": "inactive"}, {"smiles": "C[C@H](CO)N1C[C@H](C)[C@@H](CN(C)Cc2ccccc2)Oc2c(NC(=O)Nc3ccc(C(F)(F)F)cc3)cccc2C1=O", "cytotoxicity call": "inactive"}, {"smiles": "C[C@H]1CN([C@@H](C)CO)C(=O)c2cccc(NC(=O)Nc3cccc4ccccc34)c2O[C@@H]1CN(C)C(=O)Nc1ccccc1", "cytotoxicity call": "active"}, {"smiles": "COCCOC(=O)N1C(=O)[C@@]2(c3cc(C#Cc4ccc(OC)cc4)ccc31)[C@H](C(=O)N1CCc3cc(OC)c(OC)cc3C1)[C@H]1C(=O)O[C@H](c3ccccc3)[C@H](c3ccccc3)N1[C@@H]2c1ccc(OCCO)cc1", "cytotoxicity call": "inactive"}, {"smiles": "C[C@@H]1CN([C@@H](C)CO)C(=O)c2cc(NS(=O)(=O)c3ccc(F)cc3)ccc2O[C@H]1CN(C)Cc1ccc(Cl)c(Cl)c1", "cytotoxicity call": "active"}, {"smiles": "COc1ccc(NC(=O)Nc2cccc3c2O[C@H](CN(C)C(=O)Nc2cccc4ccccc24)[C@H](C)CN([C@H](C)CO)C3=O)cc1", "cytotoxicity call": "inactive"}, {"smiles": "C[C@@H]1CN([C@H](C)CO)C(=O)c2cccc(NC(=O)Nc3ccc(C(F)(F)F)cc3)c2O[C@@H]1CN(C)C(=O)NC1CCCCC1", "cytotoxicity call": "active"}, {"smiles": "C[C@@H]1CN([C@H](C)CO)C(=O)c2cc(NC(=O)NC3CCCCC3)ccc2O[C@H]1CN(C)Cc1ccc(-c2ccccc2)cc1", "cytotoxicity call": "inactive"}, {"smiles": "CC(C)NC(=O)Nc1ccc2c(c1)C(=O)N([C@H](C)CO)C[C@H](C)[C@@H](CN(C)S(=O)(=O)c1ccccc1)O2", "cytotoxicity call": "inactive"}, {"smiles": "C[C@@H]1CN([C@@H](C)CO)C(=O)c2cc(NC(=O)Nc3ccc(C(F)(F)F)cc3)ccc2O[C@H]1CN(C)S(=O)(=O)c1ccc(Cl)cc1", "cytotoxicity call": "inactive"}, {"smiles": "C[C@@H]1CN(C)C(=O)c2cccc(NC(=O)c3ccncc3)c2O[C@H]1CN(C)Cc1ccc(Oc2ccccc2)cc1", "cytotoxicity call": "inactive"}, {"smiles": "C[C@H](CO)N1C[C@H](C)[C@H](CN(C)Cc2ccc(Oc3ccccc3)cc2)Oc2ccc(NC(=O)Nc3ccc(F)cc3)cc2C1=O", "cytotoxicity call": "active"}, {"smiles": "C[C@@H]1CN([C@@H](C)CO)C(=O)c2cc(NS(=O)(=O)c3ccc(Cl)cc3)ccc2O[C@H]1CN(C)Cc1ccc(C(F)(F)F)cc1", "cytotoxicity call": "inactive"}]}]}
